Where “and” joins values, the source holds several entries; their conditions need not be identical. Equal values may be shown once. Results filed as inconclusive are left out. The source holds several records for some structures; these can differ, active in one and inactive in another. Calls of active or inactive are those of the source. The calls were made as follows, unless noted: active = hit-call score of the fitted dose curve at least 0.9, where 1 is the maximum; inactive = score below 0.9.
How the values were obtained:
[1] = read-out: Monokine induced gamma interferon (MIG), CXCL9 (gene 4283); assay: BSK_SAg_MIG: BioMAP Diversity Plus: SAg Assay for Monokine induced gamma interferon (MIG) Biomarker Activity (AID 2283092); conditions: primary human HUVEC with PBMC; actives raise or lower the signal
Summary of the method: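 HUVEC plus human PBMC co-culture, chemicals dosed and MIG (CXCL9) quantified by ELISA at 24 h. Bidirectional curve fitting against DMSO as negative control and baseline, so both gain and loss of signal count as activity.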

[2] = BSK_SAg_PBMCCytotoxicity: PBMC Cytotoxicity Assessment in the BioMAP Diversity Plus: SAg Assay (AID 2283093); conditions: primary human HUVEC with PBMC;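 also: PBMC viability measured as Alamar Blue reduction fluorescence at 546/580 nm; fitted both ways against DMSO so a hit may be loss or gain of signal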;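 as to AC50: PBMC superantigen activated with SEB plus TSST-1 one hour after compound addition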
Summary of the method: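 Human umbilical vein endothelial cells co-cultured with PBMC; PBMC (75,000/well) pre-treated with compound 1 h, then activated with SEB and TSST-1 (20 ng/mL final each) for 90 h. Alamar Blue added 6 h, fluorescence 546/580 nm; bidirectional fit versus DMSO.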

[3] = read-out: Interleukin-8 (IL8), CXCL8 (gene 3576); assay: BSK_SAg_IL8: BioMAP Diversity Plus: SAg Assay for Interleukin-8 (IL8) Biomarker Activity (AID 2283094); conditions: primary human HUVEC with PBMC; actives raise or lower the signal
Summary of the method: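 ELISA read-out of IL-8 in a primary human vascular co-culture (umbilical vein endothelium plus PBMC), taken 24 h after compound addition. Values derive from bidirectional fits against DMSO negative controls.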

[4] = BSK_SAg_Proliferation: Cell Proliferation Assessment in the BioMAP Diversity Plus: SAg Assay (AID 2283095); conditions: primary human HUVEC with PBMC;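 also: relative cell number as total protein by SRB absorbance in sub-confluent culture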
Summary of the method: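 Cells (endothelium plus PBMC, human primary) were dosed with chemical, cultured 96 h, fixed in 10% TCA and stained with 0.1% SRB. Absorbance at 560 nm gave relative protein, fitted bidirectionally relative to DMSO.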

[5] = BSK_SAg_SRB: Viability Assessment in the BioMAP Diversity Plus: SAg Assay (AID 2283096); conditions: primary human HUVEC with PBMC;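 also: cells read one day after compound addition; hits may be either gain or loss of signal compared with DMSO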
Summary of the method: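 Endothelial/PBMC primary human co-culture; compound 24 h; fix 10% TCA, stain 0.1% SRB, A560; protein content as cytotoxicity proxy; bidirectional curve fit, DMSO = baseline.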

[6] = read-out: E-selectin (Homo sapiens) (UniProt P16581); assay: BSK_SAg_Eselectin: BioMAP Diversity Plus: SAg Assay for Eselectin Biomarker Activity (AID 2283091); conditions: primary human HUVEC with PBMC; actives raise or lower the signal
Summary of the method: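 E-selectin ELISA readout at 24 h post-dosing in human umbilical vein endothelial cell/PBMC co-culture; gain or loss of signal fitted relative to DMSO baseline.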

[7] = biological target: human CYP1A1, CYP1A1 (gene 1543) (UniProt P04798); assay: NVS_ADME_hCYP1A1: NovaScreen (NVS) CYP450-related Enzyme Activity (ADME) Assay for human CYP1A1 (AID 2283100; active = hit-call score of the fitted dose curve at least 0.9, where 1 is the maximum)
Summary of the method: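 Read-out: fluorescence intensity from enzymatic turnover of substrate by recombinant CYP1A1, loss of signal indicating inhibition. Incubation 1 h post-dose. Primary single-point 10 uM in duplicate; actives rerun singly with top concentration 20 uM.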

[8] = biological target: human CYP2B6, CYP2B6 (gene 1555) (UniProt P20813); assay: NVS_ADME_hCYP2B6: NovaScreen (NVS) CYP450-related Enzyme Activity (ADME) Assay for human CYP2B6 (AID 2283101; active = hit-call score of the fitted dose curve at least 0.9, where 1 is the maximum)
Summary of the method: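 Recombinant human CYP2B6 with fluorogenic substrate, read by fluorescence intensity 1 h after dosing. Primary screen in duplicate at 10 uM, actives followed in concentration series; signal loss relative to acetonitrile control.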

[9] = biological target: human CYP1A2, CYP1A2 (gene 1544) (UniProt P05177); assay: NVS_ADME_hCYP1A2: NovaScreen (NVS) CYP450-related Enzyme Activity (ADME) Assay for human CYP1A2 (AID 2283102; active = hit-call score of the fitted dose curve at least 0.9, where 1 is the maximum;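 also: potency for inhibition since loss of fluorescence marks reduced CYP1A2 activity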)
Summary of the method: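 Fluorescence-intensity enzyme activity read-out, taken 0.5 h post-dosing, using insect-cell-derived recombinant CYP1A2 and specific fluorescent substrate. Acetonitrile served as negative control/baseline. Single-concentration duplicate screen at 10 uM, then concentration-response follow-up.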

[10] = biological target: human CYP2D6, CYP2D6 (gene 1565) (UniProt P10635); assay: NVS_ADME_hCYP2D6: NovaScreen (NVS) CYP450-related Enzyme Activity (ADME) Assay for human CYP2D6 (AID 2283107; active = hit-call score of the fitted dose curve at least 0.9, where 1 is the maximum)
Summary of the method: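 Fluorescence intensity read 1 h post-dosing; insect-cell-expressed recombinant protein with fluorogenic substrate, no cells. Activity is scored as signal loss relative to acetonitrile baseline, first at a single 10 uM concentration in duplicate, then as concentration series for confirmed actives.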

[11] = biological target: Cytochrome P450 2C19 (Homo sapiens) (UniProt P33261); assay: NVS_ADME_hCYP2C19: NovaScreen (NVS) CYP450-related Enzyme Activity (ADME) Assay for human CYP2C19 (AID 2283113; active = hit-call score of the fitted dose curve at least 0.9, where 1 is the maximum;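 also: potency for inhibition seen as loss of fluorescent signal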)
Summary of the method: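 Recombinant insect-cell-expressed enzyme, fluorescent substrate, 1 h after chemical addition, fluorescence intensity. Baseline = acetonitrile vehicle; activity scored as signal loss. Primary HTS single concentration 10 uM, duplicate; actives retested in concentration series.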

[12] = biological target: rat CYP2A1, Cyp2a1 (gene 24894) (UniProt P11711); assay: NVS_ADME_rCYP2A1: NovaScreen (NVS) CYP450-related Enzyme Activity (ADME) Assay for rat CYP2A1 (AID 2283114)
Summary of the method: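 Recombinant rat CYP2A1, cell-free, fluorogenic substrate turnover read by fluorescence intensity 0.75 h after dosing. Primary screen at 10 uM in duplicate; actives rerun as concentration-response up to 20 uM; loss of signal versus acetonitrile control.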

[13] = biological target: rat CYP2A2, Cyp2a2 (gene 24895) (UniProt P15149); assay: NVS_ADME_rCYP2A2: NovaScreen (NVS) CYP450-related Enzyme Activity (ADME) Assay for rat CYP2A2 (AID 2283116; active = hit-call score of the fitted dose curve at least 0.9, where 1 is the maximum)
Summary of the method: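 Cell-free recombinant rat CYP2A2 activity with fluorogenic substrate, fluorescence read 0.2 h after dosing. Chemicals screened at 10 uM in duplicate, hits then run in concentration-response up to 20 uM; signal loss versus acetonitrile baseline.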

[14] = biological target: rat CYP2C11, Cyp2c11 (gene 29277) (UniProt P08683); assay: NVS_ADME_rCYP2C11: NovaScreen (NVS) CYP450-related Enzyme Activity (ADME) Assay for rat CYP2C11 (AID 2283118; active = hit-call score of the fitted dose curve at least 0.9, where 1 is the maximum)
Summary of the method: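 Cell-free recombinant rat enzyme with fluorescent substrate; readout 0.33 h after dosing, loss of signal versus acetonitrile control. Initial duplicate single-point at 10 uM; actives rerun in concentration series.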

[15] = biological target: rat CYP2C13, Cyp2c13 (gene 171521) (UniProt P20814); assay: NVS_ADME_rCYP2C13: NovaScreen (NVS) CYP450-related Enzyme Activity (ADME) Assay for rat CYP2C13 (AID 2283121; active = hit-call score of the fitted dose curve at least 0.9, where 1 is the maximum)
Summary of the method: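 Recombinant rat CYP2C13 with fluorogenic substrate, 0.75 h cell-free incubation; primary screen in duplicate at 10 uM, actives followed in concentration series. Fluorescence loss relative to acetonitrile control indicates inhibition.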

[16] = biological target: human CYP2C9, CYP2C9 (gene 1559) (UniProt P11712); assay: NVS_ADME_hCYP2C9: NovaScreen (NVS) CYP450-related Enzyme Activity (ADME) Assay for human CYP2C9 (AID 2283108; active = hit-call score of the fitted dose curve at least 0.9, where 1 is the maximum)
Summary of the method: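 Cell-free assay of recombinant human CYP2C9 produced in Sf9 cells, with enzyme activity read by fluorescence intensity 0.75 h after compound addition. Loss of signal versus an acetonitrile negative control indicates inhibition. Primary screen used 10 uM in duplicate; actives were retested in concentration series.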

[17] = biological target: human CYP19A1, CYP19A1 (gene 1588) (UniProt P11511); assay: NVS_ADME_hCYP19A1: NovaScreen (NVS) CYP450-related Enzyme Activity (ADME) Assay for human CYP19A1 (AID 2283098; active = hit-call score of the fitted dose curve at least 0.9, where 1 is the maximum;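 as to AC50: potency for inhibitors seen as loss of fluorescent enzyme signal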)
Summary of the method: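 Cell-free enzyme assay with recombinant protein and a specific fluorogenic substrate, read by fluorescence intensity 0.5 h after dosing. Primary screen ran in duplicate at 10 uM; actives were retested in concentration series. Loss of signal versus acetonitrile baseline.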

Measured: AC50

Chain of human CYP2C9, CYP2C9 (gene 1559) (P11712 whole entry, looked up): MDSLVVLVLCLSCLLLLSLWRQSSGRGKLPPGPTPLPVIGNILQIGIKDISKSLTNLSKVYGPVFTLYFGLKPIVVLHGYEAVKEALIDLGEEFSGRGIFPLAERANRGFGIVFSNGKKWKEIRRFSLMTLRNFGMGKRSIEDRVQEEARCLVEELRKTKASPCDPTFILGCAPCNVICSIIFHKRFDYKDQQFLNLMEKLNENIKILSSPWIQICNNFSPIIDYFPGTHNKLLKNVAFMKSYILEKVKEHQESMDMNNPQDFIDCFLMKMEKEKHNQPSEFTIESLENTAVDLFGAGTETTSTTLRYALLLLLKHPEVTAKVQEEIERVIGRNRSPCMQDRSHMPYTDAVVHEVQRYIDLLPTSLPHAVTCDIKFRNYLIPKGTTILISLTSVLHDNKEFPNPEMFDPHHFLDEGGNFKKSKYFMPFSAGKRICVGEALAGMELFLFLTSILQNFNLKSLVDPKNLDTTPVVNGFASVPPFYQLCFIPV
Chain of human CYP1A1, CYP1A1 (gene 1543) (P04798 whole entry, looked up): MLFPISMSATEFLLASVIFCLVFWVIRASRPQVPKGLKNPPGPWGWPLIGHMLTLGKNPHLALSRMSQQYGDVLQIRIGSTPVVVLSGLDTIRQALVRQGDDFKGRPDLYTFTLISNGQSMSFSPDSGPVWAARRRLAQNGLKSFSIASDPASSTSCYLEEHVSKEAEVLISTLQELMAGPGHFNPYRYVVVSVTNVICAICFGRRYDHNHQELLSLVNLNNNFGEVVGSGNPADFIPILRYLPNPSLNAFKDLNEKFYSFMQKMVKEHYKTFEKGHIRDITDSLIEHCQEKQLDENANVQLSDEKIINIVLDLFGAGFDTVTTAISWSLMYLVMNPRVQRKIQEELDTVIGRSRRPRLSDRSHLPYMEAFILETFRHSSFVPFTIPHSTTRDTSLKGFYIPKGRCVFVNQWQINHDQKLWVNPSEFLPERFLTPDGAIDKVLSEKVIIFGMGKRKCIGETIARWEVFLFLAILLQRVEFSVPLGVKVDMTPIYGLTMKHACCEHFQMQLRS
Chain of human CYP19A1, CYP19A1 (gene 1588) (P11511 whole entry, looked up): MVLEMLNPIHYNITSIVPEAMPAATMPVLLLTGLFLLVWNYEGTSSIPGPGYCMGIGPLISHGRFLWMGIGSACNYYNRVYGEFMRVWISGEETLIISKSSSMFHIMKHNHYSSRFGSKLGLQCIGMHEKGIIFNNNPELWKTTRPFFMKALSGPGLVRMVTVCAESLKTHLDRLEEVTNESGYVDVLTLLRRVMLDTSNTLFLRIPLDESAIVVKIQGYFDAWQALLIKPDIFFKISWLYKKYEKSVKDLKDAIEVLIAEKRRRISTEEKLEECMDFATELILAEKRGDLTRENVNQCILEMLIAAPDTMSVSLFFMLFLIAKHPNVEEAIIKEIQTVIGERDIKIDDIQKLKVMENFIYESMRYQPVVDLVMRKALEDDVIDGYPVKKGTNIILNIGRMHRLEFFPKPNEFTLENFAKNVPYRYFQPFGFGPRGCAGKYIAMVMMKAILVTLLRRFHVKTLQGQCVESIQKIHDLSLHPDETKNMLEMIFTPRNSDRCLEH
Chain of human CYP1A2, CYP1A2 (gene 1544) (P05177 whole entry, looked up): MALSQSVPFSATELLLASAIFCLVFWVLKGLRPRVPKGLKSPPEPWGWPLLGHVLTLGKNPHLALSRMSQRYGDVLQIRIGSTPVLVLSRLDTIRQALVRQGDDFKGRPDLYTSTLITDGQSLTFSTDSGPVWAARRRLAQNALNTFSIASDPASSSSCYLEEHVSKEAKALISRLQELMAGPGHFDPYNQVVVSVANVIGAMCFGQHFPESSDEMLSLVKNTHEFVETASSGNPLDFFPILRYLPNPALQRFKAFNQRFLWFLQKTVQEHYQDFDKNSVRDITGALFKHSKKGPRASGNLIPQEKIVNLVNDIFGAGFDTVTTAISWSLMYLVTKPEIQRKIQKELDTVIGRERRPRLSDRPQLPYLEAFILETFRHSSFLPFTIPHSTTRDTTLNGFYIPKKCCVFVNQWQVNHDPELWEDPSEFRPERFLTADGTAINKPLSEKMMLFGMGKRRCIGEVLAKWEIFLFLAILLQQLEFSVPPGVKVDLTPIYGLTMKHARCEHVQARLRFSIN
Chain of human CYP2D6, CYP2D6 (gene 1565) (P10635 whole entry, looked up): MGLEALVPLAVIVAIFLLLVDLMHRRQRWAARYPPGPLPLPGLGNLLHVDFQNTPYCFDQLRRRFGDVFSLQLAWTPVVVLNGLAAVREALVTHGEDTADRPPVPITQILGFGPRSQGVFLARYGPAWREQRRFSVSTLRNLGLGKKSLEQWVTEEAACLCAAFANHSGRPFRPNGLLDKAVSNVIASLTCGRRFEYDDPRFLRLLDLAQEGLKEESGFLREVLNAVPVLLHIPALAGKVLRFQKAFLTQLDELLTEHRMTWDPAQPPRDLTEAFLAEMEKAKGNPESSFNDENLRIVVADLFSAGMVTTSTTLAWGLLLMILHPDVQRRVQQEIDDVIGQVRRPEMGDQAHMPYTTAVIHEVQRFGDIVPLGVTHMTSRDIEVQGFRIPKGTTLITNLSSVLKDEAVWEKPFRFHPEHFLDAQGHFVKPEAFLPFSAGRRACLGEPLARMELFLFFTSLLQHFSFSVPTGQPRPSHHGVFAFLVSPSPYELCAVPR
Chain of rat CYP2C11, Cyp2c11 (gene 29277) (P08683 whole entry, looked up): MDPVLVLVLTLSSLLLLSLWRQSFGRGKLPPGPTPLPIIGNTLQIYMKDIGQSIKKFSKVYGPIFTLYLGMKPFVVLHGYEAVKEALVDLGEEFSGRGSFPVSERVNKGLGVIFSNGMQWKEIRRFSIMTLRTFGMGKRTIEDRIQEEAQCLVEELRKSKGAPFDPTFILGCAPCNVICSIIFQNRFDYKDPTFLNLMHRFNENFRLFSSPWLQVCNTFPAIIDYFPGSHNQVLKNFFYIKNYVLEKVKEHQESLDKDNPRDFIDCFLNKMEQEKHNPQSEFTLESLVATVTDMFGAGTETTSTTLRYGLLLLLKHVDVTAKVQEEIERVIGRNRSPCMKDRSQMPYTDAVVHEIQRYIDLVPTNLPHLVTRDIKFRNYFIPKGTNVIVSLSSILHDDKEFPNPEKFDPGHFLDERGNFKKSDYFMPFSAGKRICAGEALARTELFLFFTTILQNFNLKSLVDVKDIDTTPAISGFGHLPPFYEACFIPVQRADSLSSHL
Chain of rat CYP2A2, Cyp2a2 (gene 24895) (P15149 whole entry, looked up): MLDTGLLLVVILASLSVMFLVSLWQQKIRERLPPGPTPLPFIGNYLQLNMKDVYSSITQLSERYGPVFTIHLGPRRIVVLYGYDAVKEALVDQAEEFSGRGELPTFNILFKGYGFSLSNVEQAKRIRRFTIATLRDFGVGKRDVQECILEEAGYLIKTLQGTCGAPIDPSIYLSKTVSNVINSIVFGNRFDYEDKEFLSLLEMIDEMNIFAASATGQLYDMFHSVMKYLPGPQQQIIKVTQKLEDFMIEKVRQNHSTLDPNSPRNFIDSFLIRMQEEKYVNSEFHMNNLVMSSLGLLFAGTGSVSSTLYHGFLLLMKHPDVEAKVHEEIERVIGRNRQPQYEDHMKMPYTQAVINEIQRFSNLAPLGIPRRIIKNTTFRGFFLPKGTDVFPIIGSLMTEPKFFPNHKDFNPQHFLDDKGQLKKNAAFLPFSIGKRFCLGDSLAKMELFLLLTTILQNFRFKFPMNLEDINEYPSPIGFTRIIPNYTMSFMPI
Chain of rat CYP2C13, Cyp2c13 (gene 171521) (P20814 whole entry, looked up): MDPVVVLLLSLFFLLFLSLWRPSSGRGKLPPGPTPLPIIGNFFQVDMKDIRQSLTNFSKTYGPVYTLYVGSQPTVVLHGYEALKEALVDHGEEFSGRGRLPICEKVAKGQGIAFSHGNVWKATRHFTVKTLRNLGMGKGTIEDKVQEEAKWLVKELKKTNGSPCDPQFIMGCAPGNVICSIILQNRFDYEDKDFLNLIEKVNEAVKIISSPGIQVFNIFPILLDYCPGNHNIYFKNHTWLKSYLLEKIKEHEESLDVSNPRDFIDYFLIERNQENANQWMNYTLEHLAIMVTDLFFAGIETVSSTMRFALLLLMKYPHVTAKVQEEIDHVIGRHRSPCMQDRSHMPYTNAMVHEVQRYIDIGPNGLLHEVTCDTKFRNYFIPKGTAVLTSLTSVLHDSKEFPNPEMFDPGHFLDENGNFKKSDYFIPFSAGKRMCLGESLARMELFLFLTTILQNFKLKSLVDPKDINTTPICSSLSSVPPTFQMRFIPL
Chain of human CYP2B6, CYP2B6 (gene 1555) (P20813 whole entry, looked up): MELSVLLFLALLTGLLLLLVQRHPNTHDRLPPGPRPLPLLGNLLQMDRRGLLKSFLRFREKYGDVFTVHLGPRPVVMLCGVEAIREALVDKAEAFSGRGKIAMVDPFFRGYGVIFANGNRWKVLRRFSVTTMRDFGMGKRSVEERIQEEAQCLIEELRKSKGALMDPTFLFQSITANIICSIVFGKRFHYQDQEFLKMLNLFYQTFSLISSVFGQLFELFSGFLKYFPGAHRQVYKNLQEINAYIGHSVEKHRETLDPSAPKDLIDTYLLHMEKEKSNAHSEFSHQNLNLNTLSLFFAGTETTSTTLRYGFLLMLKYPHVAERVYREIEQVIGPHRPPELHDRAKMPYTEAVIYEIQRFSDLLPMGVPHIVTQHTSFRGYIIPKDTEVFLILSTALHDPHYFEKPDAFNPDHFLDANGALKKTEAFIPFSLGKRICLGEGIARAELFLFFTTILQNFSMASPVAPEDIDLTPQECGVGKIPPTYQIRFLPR
Chain of rat CYP2A1, Cyp2a1 (gene 24894) (P11711 whole entry, looked up): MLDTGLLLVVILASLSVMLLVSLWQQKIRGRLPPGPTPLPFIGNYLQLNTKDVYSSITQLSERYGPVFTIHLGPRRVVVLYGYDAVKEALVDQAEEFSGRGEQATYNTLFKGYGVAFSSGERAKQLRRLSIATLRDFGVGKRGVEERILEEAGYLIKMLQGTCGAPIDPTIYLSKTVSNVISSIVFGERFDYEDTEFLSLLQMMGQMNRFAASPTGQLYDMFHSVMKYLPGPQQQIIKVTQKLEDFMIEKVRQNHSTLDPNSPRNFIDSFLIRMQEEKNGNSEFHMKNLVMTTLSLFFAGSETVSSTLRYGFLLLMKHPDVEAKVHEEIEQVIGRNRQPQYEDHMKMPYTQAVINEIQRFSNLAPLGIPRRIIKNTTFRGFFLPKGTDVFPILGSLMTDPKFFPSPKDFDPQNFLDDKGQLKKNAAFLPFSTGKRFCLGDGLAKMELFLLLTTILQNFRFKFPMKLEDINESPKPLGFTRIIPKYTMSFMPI

CCCC(=O)OCCC(C)C
inactive: [1] | [2] | [3] | [4] | [5]

O=C=NCCCCCCN=C=O
inactive: [6] | [1] | [2] | [3] | [5]
active: [4] 15.8 µM

Cc1ccc2oc(CN(Cc3ccccc3)C(=O)Nc3c(F)cc(F)cc3F)c(-c3ccc(Cl)cc3)c2c1
active: [4] 6.03 µM
inactive: [1] | [2] | [3] | [5]

O=c1ccc2ccccc2o1
inactive: [1] | [2] | [3] | [4] | [5]

CN(C)c1ccc(C(=C2C=CC(=[N+](C)C)C=C2)c2ccc(N(C)C)cc2)cc1
active: [1] 1.61 µM | [2] 5.83 µM | [3] 0.148 µM | [4] 0.693 µM | [5] 7.53 µM | [7] 2.02 µM | [8] 6.7 µM | [9] 6.67 µM | [10] 2.86 µM | [11] 3.32 µM

CN1C(=O)N(c2ccccc2Br)Cc2cnc(Nc3ccc4c(c3)OCC(CO)O4)nc21 (centres undefined)
active: [1] 2.89 µM | [2] 1.87 µM | [3] 1.62 µM | [4] 1.52 µM | [5] 2.23 µM

O=C(OCCCCCCOC(=O)c1ccccc1)c1ccccc1
active: [9] 5.42 µM
inactive: [1] | [2] | [3] | [4] | [5]

CC(C)(C)c1cc(/C=C2\SC(N)=NC2=O)cc(C(C)(C)C)c1O
active: [1] 27.6 µM | [2] 11.1 µM | [3] 8.74 µM | [4] 7.44 µM | [5] 26.6 µM | [11] 1.16 µM

COc1ccc2cc(S(=O)(=O)N[C@H](CC(=O)N[C@H](Cc3ccc(CN4[C@H](C)CCC[C@@H]4C)cc3)C(=O)N(C)C(C)C)c3ccc4c(c3)OCO4)ccc2c1
active: [1] 35.2 µM | [2] 14.6 µM | [3] 14.8 µM | [4] 12 µM | [5] 17.3 µM | [10] 0.305 µM | [11] 5.3 µM
inactive: [7]

Cc1c2ccccc2c(C)c2c1ccc1ccccc12
active: [2] 34 µM | [3] 26.4 µM | [5] 29.1 µM | [9] 4.33 µM | [11] 7.17 µM
inactive: [1]

CC/C(=C(/CC)c1ccc(O)cc1)c1ccc(O)cc1
active: [1] 31.9 µM | [2] 29.1 µM | [3] 13.4 µM | [4] 11.8 µM | [5] 23.1 µM | [12] 8.99 µM | [13] 10.2 µM | [14] 1.95 µM and 7.02 µM | [15] 1.08 µM and 3.79 µM

CCCCCCCC[Si](OCC)(OCC)OCC
inactive: [1] | [3] | [4]
active: [2] 18.7 µM | [5] 31.7 µM

O=C1c2ccccc2C(=O)N1CCc1noc(-c2ccc(CN3CCCCCC3)s2)n1
inactive: [1] | [2] | [3] | [4] | [5]
active: [7] 4.62 µM | [10] 6.57 µM | [16] 5.62 µM | [11] 1.13 µM

CC(C)(O)c1ccc(CNC(=O)c2cccnc2Oc2ccc3nonc3c2)cc1
inactive: [1] | [2] | [3] | [4] | [5]
active: [16] 13 µM | [11] 10.9 µM

CCCCCCCCN(C)CCCCCCCC
inactive: [1] | [2] | [3] | [4] | [5]

COCC(C)OCC(C)OCC(C)O (centres undefined)
inactive: [1] | [2] | [3] | [4] | [5]

CCCCCCCCCCCC[N+](C)(C)C
active: [1] 29.4 µM | [2] 20 µM | [4] 6.09 µM | [5] 25.8 µM | [10] 7.58 µM

OCCO
inactive: [1] | [2] | [3] | [4] | [5] | [17]

CCCCOC(=O)CC(CC(=O)OCCCC)(OC(C)=O)C(=O)OCCCC
active: [11] 3.7 µM and 9.42 µM
inactive: [1] | [2] | [3] | [4] | [5] | [16] | [13]

C[C@]12CC[C@@H]3c4ccc(O)cc4CC[C@H]3[C@@H]1CC[C@H]2O
active: [4] 12.4 µM | [5] 12.1 µM | [17] 10 µM | [11] 0.649 µM
inactive: [1] | [2] | [3] | [17]
